The target of assay [1] is Cytochrome P450 2C9 (Homo sapiens) (UniProt P11712). The assay can be described thus: Cytochrome P450 Family 2 Subfamily C Member 9 (CYP2C9) small molecule antagonists: luciferase reporter qHTS assay (AID 1671198). Also: potency is read from the fitted curve at half-maximal effect. In short, it runs like this:
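CYP2C9 activity was measured with a P450-Glo proluciferin substrate. Enzyme–substrate mix was held with compound for 10 min at room temperature, then NADPH regeneration solution was added for 1 h at 37C. Luciferin product was read as luminescence.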
(Reporter assays use an easily measured gene product as a stand-in for the process of interest.)

In assay [2] the target is Cytochrome P450 1A2 (Homo sapiens) (UniProt P05177). The assay can be described thus: Cytochrome P450 Family 1 Subfamily A Member 2 (CYP1A2) small molecule antagonists: luciferase reporter qHTS assay (AID 1671199). Also: potency is read from the fitted curve at half-maximal effect. In a few lines: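 Inhibition of CYP1A2 conversion of proluciferin to luciferin, detected by luminescence. Reaction run 1 h at room temperature with NADPH regeneration after brief compound preincubation.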

The target in assay [3] is Voltage-gated inwardly rectifying potassium channel KCNH2 (Homo sapiens) (UniProt Q12809). The assay can be described thus: Human Ether-a-go-go-Related Gene (hERG) channel small molecule antagonists: fluorescence cell-based qHTS assay (AID 1671200).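 Also: hERG-expressing U2OS cells given a thallium stimulus after FluxOR II dye loading; series mostly up to about 77 µM.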 In a few lines:
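Thallium served as the potassium surrogate; its influx into dye-loaded U2OS cells carrying the channel was measured by fluorescence over 2 min.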
(hERG is a cardiac potassium channel; its block is linked to QT prolongation.)

Assay [4] addresses Cytochrome P450 3A4 (Homo sapiens) (UniProt P08684). The assay can be described thus: Cytochrome P450 Family 3 Subfamily A Member 4 (CYP3A4) small molecule antagonists: luciferase reporter qHTS assay (AID 1671201). Also: potency is read from the fitted curve at half-maximal effect. In a few lines:
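Relative luminescence units after 20 min with luciferin detection reagent served as read-out. Beforehand, CYP3A4 turned over a proluciferin substrate for 1 h at room temperature with NADPH regeneration, following 10 min compound preincubation.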

SMILES strings stand for the structures. Several values for one entry are separate records, joined by “and”; a condition that tells them apart may be missing. Equal values may be shown once. Results filed as inconclusive are left out. Some structures have more than one record in an assay (separate samples or runs), and their calls can disagree. Activity calls are given as the source filed them. Calls follow the shape of the dose curve; as a rule, active = well fitted curve in the direction sought with a large enough effect in the repeat runs; inconclusive = weak or mixed curves; inactive = no such curve, though single readings can be large; an effect the other way counts as inactive or inconclusive.
Also: nearly all actives have a fitted effect of over 50% in size.

Cytochrome P450 2C9 (Homo sapiens), sequence (P11712 whole entry, looked up): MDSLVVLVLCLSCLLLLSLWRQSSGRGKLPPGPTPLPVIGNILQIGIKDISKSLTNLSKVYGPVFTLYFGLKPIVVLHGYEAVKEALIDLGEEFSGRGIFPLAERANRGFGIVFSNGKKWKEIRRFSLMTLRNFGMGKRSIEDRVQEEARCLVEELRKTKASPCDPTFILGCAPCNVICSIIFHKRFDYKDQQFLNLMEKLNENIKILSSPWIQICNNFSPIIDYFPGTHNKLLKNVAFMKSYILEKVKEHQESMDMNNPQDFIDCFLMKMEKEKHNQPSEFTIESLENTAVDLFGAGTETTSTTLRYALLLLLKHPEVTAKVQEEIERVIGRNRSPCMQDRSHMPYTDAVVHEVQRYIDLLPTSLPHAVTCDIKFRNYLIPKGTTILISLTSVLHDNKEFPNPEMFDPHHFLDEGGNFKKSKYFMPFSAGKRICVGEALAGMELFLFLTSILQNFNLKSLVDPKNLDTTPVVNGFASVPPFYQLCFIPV
Voltage-gated inwardly rectifying potassium channel KCNH2 (Homo sapiens), sequence (Q12809 whole entry, looked up): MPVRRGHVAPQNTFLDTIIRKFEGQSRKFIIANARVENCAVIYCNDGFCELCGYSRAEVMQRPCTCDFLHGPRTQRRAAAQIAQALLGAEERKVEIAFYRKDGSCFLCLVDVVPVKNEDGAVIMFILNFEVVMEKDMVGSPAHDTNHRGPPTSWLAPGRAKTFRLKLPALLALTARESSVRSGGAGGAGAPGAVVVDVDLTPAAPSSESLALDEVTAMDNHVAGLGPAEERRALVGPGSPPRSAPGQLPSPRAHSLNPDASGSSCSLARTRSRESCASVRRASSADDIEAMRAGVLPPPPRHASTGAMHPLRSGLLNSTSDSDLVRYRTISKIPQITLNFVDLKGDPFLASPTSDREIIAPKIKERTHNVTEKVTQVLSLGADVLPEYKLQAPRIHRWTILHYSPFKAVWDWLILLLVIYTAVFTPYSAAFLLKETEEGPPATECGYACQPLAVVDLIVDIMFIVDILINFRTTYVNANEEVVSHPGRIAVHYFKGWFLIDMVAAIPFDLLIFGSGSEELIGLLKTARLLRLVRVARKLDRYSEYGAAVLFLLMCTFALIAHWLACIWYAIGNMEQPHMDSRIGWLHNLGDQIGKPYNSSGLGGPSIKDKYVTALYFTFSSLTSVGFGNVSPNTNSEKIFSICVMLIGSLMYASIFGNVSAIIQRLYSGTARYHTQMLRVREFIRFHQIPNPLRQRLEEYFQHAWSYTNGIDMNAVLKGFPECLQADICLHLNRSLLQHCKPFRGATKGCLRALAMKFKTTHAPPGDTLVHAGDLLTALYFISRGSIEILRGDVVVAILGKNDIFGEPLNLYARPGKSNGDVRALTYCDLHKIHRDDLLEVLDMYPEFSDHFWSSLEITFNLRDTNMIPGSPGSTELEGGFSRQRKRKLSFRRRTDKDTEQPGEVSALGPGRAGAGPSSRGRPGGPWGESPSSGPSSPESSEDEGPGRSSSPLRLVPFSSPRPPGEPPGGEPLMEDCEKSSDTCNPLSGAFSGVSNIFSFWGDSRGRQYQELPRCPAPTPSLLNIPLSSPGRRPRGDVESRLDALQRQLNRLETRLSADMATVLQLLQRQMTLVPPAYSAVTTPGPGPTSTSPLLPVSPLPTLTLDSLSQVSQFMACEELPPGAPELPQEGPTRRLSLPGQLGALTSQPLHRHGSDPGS
Cytochrome P450 3A4 (Homo sapiens), sequence (P08684 whole entry, looked up): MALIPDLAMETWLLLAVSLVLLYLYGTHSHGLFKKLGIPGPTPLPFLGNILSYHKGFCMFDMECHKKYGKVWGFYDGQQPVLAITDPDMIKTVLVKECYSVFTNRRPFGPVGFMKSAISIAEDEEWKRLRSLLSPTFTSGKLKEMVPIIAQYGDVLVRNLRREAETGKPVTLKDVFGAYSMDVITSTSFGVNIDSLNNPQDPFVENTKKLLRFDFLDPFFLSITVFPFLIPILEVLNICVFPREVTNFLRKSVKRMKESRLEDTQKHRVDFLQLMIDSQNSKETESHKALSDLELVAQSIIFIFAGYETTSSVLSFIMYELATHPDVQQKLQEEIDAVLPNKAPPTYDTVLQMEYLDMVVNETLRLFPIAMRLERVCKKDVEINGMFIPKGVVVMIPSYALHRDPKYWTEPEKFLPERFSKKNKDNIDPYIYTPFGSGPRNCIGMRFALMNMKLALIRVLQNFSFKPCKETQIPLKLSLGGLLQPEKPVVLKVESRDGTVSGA
Cytochrome P450 1A2 (Homo sapiens), sequence (P05177 whole entry, looked up): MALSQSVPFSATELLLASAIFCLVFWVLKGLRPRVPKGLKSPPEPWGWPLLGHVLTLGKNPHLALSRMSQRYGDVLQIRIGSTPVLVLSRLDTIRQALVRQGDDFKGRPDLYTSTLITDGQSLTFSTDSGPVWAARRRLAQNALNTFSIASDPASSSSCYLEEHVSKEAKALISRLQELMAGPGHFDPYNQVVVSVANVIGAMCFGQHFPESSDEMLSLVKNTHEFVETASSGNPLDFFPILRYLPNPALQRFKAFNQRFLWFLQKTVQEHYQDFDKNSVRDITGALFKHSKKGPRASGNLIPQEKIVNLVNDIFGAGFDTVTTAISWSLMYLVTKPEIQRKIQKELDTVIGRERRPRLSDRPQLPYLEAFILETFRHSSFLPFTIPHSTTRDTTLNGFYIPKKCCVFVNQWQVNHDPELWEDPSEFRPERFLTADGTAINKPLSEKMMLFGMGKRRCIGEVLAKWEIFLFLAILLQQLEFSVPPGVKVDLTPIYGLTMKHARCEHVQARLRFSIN

With `CN1Cc2c(N)cccc2C(c2ccccc2)C1` (stereo not drawn), the Potency result in assay [1], in assay [2], in assay [3] and in assay [4] was “inactive” each time.

With `CCCCCNCCCCC`, the Potency entry in assay [1], in assay [2], in assay [3] and in assay [4] was “inactive” each time.

For the molecule `C[Si](C)(C)N[Si](C)(C)C`, the Potency entry in assay [1], in assay [2], in assay [3] and in assay [4] was “inactive” throughout.

For `O=Cc1ccc(CO)o1`, the Potency result in assay [1], in assay [2], in assay [3] and in assay [4] was “inactive” throughout.

Take `Cc1cc(C)c(O)c(C)c1`: the Potency in assay [1] was 35.6 µM (active) and 79.6 µM (active); in assay [2], 35.6 µM (active) and 28.3 µM (active). Besides, the Potency entry in assay [3] and in assay [4] was “inactive” each time.

In the case of `OB(O)O`, the Potency entry in assay [1], in assay [2], in assay [3] and in assay [4] was “inactive” in each case.

Take `C=CC(=O)NCOCCCC`: the Potency entry in assay [1], in assay [2], in assay [3] and in assay [4] was “inactive” each time.

Regarding `Cc1ccc(Cl)cc1`, in assay [1], the Potency is 63.3 µM (active). For the same molecule, the Potency result in assay [2], in assay [3] and in assay [4] was “inactive” each time.

In the case of `Cc1cccc(C)c1[N+](=O)[O-]`, the Potency result in assay [1], in assay [2], in assay [3] and in assay [4] was “inactive” throughout.

Regarding `CCCCCCCC(=O)O`, the Potency result in assay [1], in assay [2], in assay [3] and in assay [4] was “inactive” each time.

Consider `O=C(Cl)c1ccc(C(=O)Cl)cc1`, for which the Potency result in assay [1], in assay [3] and in assay [4] was “inactive” throughout. Further, the Potency result in assay [2] was “inactive and 63.3 µM (active)”.

With `CC(=O)OC(C)(C)C1CC=C(C)CC1` (stereo not drawn), the Potency in assay [1] is 39.9 µM (active); in assay [4] it was “inactive and 31.7 µM (active)”. Also, the Potency entry in assay [2] and in assay [3] was “inactive” each time.

Consider `CC(=O)C(C)C`, for which the Potency entry in assay [1], in assay [2], in assay [3] and in assay [4] was “inactive” each time.

Regarding `CC(=O)CC(=O)N(C)C`, the Potency entry in assay [1], in assay [2], in assay [3] and in assay [4] was “inactive” throughout.

For the molecule `OCC(CO)(CO)CO`, the Potency entry in assay [1], in assay [2], in assay [3] and in assay [4] was “inactive” throughout.

On to `CN1CCCC1=O`, for which the Potency result in assay [1], in assay [2], in assay [3] and in assay [4] was “inactive” throughout.

`OCC(O)CS` (stereo not drawn): the Potency result in assay [1], in assay [2], in assay [3] and in assay [4] was “inactive” throughout.

Take `Cc1nnc(NS(=O)(=O)c2ccc(N)cc2)s1`: the Potency in assay [1] is 35.5 µM (active). The Potency entry in assay [2], in assay [3] and in assay [4] was “inactive” each time.

As for `COC(=O)CCCCC(=O)OC`, the Potency entry in assay [1], in assay [2], in assay [3] and in assay [4] was “inactive” in each case.

Consider `CC1=CC(=O)CC(C)(C)C1`, for which the Potency entry in assay [1], in assay [3] and in assay [4] was “inactive” each time. In addition, the Potency in assay [2] was 36.6 µM (active) and inactive.

As to `CCCCCCCCC(=O)O`, the Potency is 61.3 µM (active) and 79.6 µM (active) in assay [1]; 38.6 µM (active) in assay [2]. The Potency entry in assay [3] and in assay [4] was “inactive” throughout.

In the case of `CC(O)CNCC(C)O` (stereo not drawn), the Potency in assay [1] was 35.8 µM (active) and inactive; in assay [4], 31.9 µM (active) and inactive. For the same molecule, the Potency result in assay [2] and in assay [3] was “inactive” each time.

With `Cc1ccccc1C=O`, the Potency result in assay [1], in assay [2], in assay [3] and in assay [4] was “inactive” in each case.

For the molecule `C[n+]1ccn(CCO)c1`, the Potency result in assay [1], in assay [2], in assay [3] and in assay [4] was “inactive” each time.

For `COc1cc(NC(=O)CC(C)=O)c(OC)cc1Cl`, the Potency in assay [1] is 40.1 µM (active) and 39.9 µM (active); in assay [2], 3.57 µM (active) and 5.64 µM (active); in assay [4] it was 14.2 µM (active) and 15.9 µM (active). In assay [3], the Potency result is “inactive”.

As for `OC1CCCCC1`, the Potency result in assay [1], in assay [2], in assay [3] and in assay [4] was “inactive” throughout.

With `CC(C)=CCC/C(C)=C/C=O`, the Potency result was “inactive and 79.6 µM (active)” in assay [1]; “inactive and 35.6 µM (active)” in assay [4]. In addition, the Potency entry in assay [2] and in assay [3] was “inactive” throughout.

Consider `OCc1ccc(Cl)cc1Cl`, for which the Potency entry in assay [1], in assay [3] and in assay [4] was “inactive” throughout. The Potency in assay [2] was 39.9 µM (active).

Regarding `CC1(C)[C@@H](O[C@H]2O[C@H](C(=O)O)[C@@H](O)[C@H](O)[C@H]2O[C@@H]2O[C@H](C(=O)O)[C@@H](O)[C@H](O)[C@H]2O)CC[C@]2(C)[C@H]3C(=O)C=C4[C@@H]5C[C@@](C)(C(=O)O)CC[C@]5(C)CC[C@@]4(C)[C@]3(C)CC[C@@H]12`, the Potency entry in assay [1], in assay [2], in assay [3] and in assay [4] was “inactive” each time.

For the molecule `NC(=O)NC(N)=O`, the Potency entry in assay [1], in assay [2], in assay [3] and in assay [4] was “inactive” in each case.

`C=CC(C)(C)C`: the Potency entry in assay [1], in assay [3] and in assay [4] was “inactive” in each case. For the same molecule, the Potency in assay [2] was 44.8 µM (active).

`CC1(C)C(=O)N(Cl)C(=O)N1Cl`: the Potency result in assay [1], in assay [2], in assay [3] and in assay [4] was “inactive” throughout.

For the molecule `CCCCCC(C)=O`, the Potency result in assay [1], in assay [2], in assay [3] and in assay [4] was “inactive” throughout.

For the molecule `O=[N+]([O-])c1cc(C(F)(F)F)ccc1Cl`, the Potency entry in assay [1], in assay [2], in assay [3] and in assay [4] was “inactive” each time.

As to `CCCCC(=O)O`, the Potency result in assay [1], in assay [2], in assay [3] and in assay [4] was “inactive” each time.

As to `CCCCCCCCO`, the Potency entry in assay [1], in assay [3] and in assay [4] was “inactive” each time. Further, the Potency in assay [2] is 37.1 µM (active).

For `CC(C=O)Cc1ccc(C(C)(C)C)cc1` (stereo not drawn), the Potency in assay [1] is 56.4 µM (active). The Potency entry in assay [2], in assay [3] and in assay [4] was “inactive” throughout.
